The entries come from a sample that favours hits as a whole.
Vaccinia Venus – inhibitors of vaccinia virus (Venus reporter). Vaccinia virus Venus reporter expression, fluorescence. Potency, µM (doses to about 36.5 µM), without a hit: at the highest dose activity change, negative = inhibition, most hits filed as inhibitors. 0.46% of 330,000 active; calls by dose curve; tested in A549 cells; also: potency is read from the fitted curve at half-maximal effect; % is scaled to controls: 0 for no effect and ±100 for the full control effect; nearly all actives have a fitted effect of over 30% in size
MARV entry inh – inhibitors of Marburg virus binding or cell entry; Marburg virus pseudotyped entry inhibition, cell reporter; Potency, µM (titrated, usually from 37.8 µM), inactives show top-dose activity change, negative = inhibition, hits mostly inhibitors; 1.8% of 300,000 active; calls by dose curve; tested in HEK293 cells; also: potency is read from the fitted curve at half-maximal effect; % is scaled to controls: 0 for no effect and ±100 for the full control effect
Vaccinia mCherry – inhibitors of vaccinia virus infection (mCherry reporter signal); Vaccinia virus mCherry reporter infection, fluorescence; AID 720579; Potency, µM (titrated, usually from 36.5 µM), for inactives: at the highest dose activity change, negative = inhibition, usual class: inhibitors; 0.63% of 310,000 active; calls by dose curve; tested in A549 cells; also: potency is read from the fitted curve at half-maximal effect; % is scaled to controls: 0 for no effect and ±100 for the full control effect; nearly all actives have a fitted effect of over 35% in size
Shiga toxin inh – inhibitors of Shiga toxin in Vero cells; Vero cells, Shiga toxin protein synthesis inhibition reporter; inhibition, % at 38.7 µM; 9.2% of 290,000 active; AID 2315; in the data active = inhibition mostly above about 28%, no sharp cut-off; inactive = mostly below about 43%; also: 0% is about no effect
Cycloheximide cs – counter-screen hit for Shiga toxin inhibitors, cycloheximide; cell reporter, cycloheximide protein synthesis inhibition counterscreen; max response, %; 12% of 300,000 active; AID 2314; in the data active = max response mostly above about 13%, no sharp cut-off; inactive = mostly below about 14%; also: read at 38.3 µM for the half of the compounds with a filed dose; 0% is about no effect
Lassa entry inh – inhibitors of Lassa virus binding or cell entry | Lassa virus pseudotype entry inhibition, cell reporter | Potency, µM (highest dose often 37.9 µM), without a hit: at the highest dose activity change, negative = inhibition, actives largely listed as inhibitors | 1.2% of 300,000 active; calls by dose curve; tested in HEK293 cells; also: potency is read from the fitted curve at half-maximal effect; % is scaled to controls: 0 for no effect and ±100 for the full control effect; nearly all actives have a fitted effect of over 50% in size
Active calls of the source: *; i = inactive; u = inconclusive; x = no result given; [ ] = another dose, or the depositor's remark.

SMILES	Vaccinia Venus	MARV entry inh	Vaccinia mCherry	Shiga toxin inh	Cycloheximide cs	Lassa entry inh
CCOC(=O)c1sc(-c2ccccc2)cc1NC(=O)Nc1ccccc1	u	u	u	4	8	4%
CN(Cc1ccsc1)C(=O)Cn1cc(Br)ccc1=O	-11%	14%[46.1 µM]	-6%	78*	29*	-16%[46.1 µM]
CC/C(=N\NC(=S)Nc1cccc(C)c1)c1ccccc1	-17%	-20%[46.1 µM]	u	30	17	u
O=C1NC2(CCCCC2)C(=O)N1CCN1C(=O)c2ccccc2C1=O	-5%	x	i	-29	1	x
C[C@H]1[C@@H]2O[C@H]2CCO[C@H]1c1cccc(Br)c1	x	-16%[14.2 µM]	x	x	x	x
CCc1ccc(OCC(=O)Nc2cc(-c3ccc(C)cc3)no2)cc1	-8%	25%[46.1 µM]	-11%	x	x	5%[46.1 µM]
CCc1ccc(C2C(C(=O)Nc3ccccc3OC)=C(C)Nc3c(C(=O)Nc4ccc(C)cc4)cnn32)cc1 (stereo not drawn)	-17%	x	i	x	x	-2%[46.1 µM]
O=C(c1ccccc1F)N1CCc2ccccc21	x	3%	x	-17	0	-8%
COc1ccc(-c2[nH]c(-c3ccc(C)cc3)nc2SCC(=O)NCC2CCCO2)cc1 (stereo not drawn)	-15%	3%[46.1 µM]	-13%	x	x	-11%[46.1 µM]
O=C(OCC(=O)N1CCCCCC1)c1cccs1	-25%	8%	x	84*	38*	u
Oc1ccccc1-c1csc(-c2ccccc2)n1	-7%	u	-21%	159*	75*	6%
O=C(Nc1nnc(SCc2c(Cl)cccc2Cl)s1)C1CC(=O)N(c2ccc3c(c2)OCCO3)C1 (stereo not drawn)	-3%	-2%[46.1 µM]	i	17	7	4%[46.1 µM]
CC(=O)NCCC1CCN(C(=O)c2cc(COc3ccc(C)nc3)on2)CC1	-10%	1%[46.1 µM]	-22%	-6	-2	-8%[46.1 µM]
Cc1ccc(S(=O)(=O)N(C)C)cc1NC(=O)Nc1ccccc1F	-18%	-23%[46.1 µM]	i	-7	-2	8%[46.1 µM]
CCOC(=O)c1sc(-c2ccc(Br)cc2)cc1N	-9%	u	-25%	114*	54*	68%[14.3 µM]
O=C(CNC(=O)c1ccccc1F)OCC(=O)c1ccc(Cl)s1	-6%	17%[46.1 µM]	-6%	9	16	-12%[46.1 µM]
CCOc1ccccc1CNC(=O)c1cn(-c2ccc(OC)cc2)c(=O)c2ccccc12	-5%	x	-16%	x	x	u
CC(C)C(=O)Nc1cccc(NC(=S)NC(=O)c2cccs2)c1	-16%	25%	i	75*	33*	8%
CC(C)Oc1ccc(C(=O)NC2CCCCC2)cc1	-18%	-2%	x	65	47*	-20%
COC(=O)C1CCN(Cc2ccc3c(c2)CN(C(=O)c2cc(C4CC4)on2)CCO3)CC1	9%	x	-3%	x	x	x
COc1ccc(OC)c(NC(=O)c2ccc(-c3csc(C)n3)cc2)c1	-16%	0%	-20%	x	16*	-10%
CCOC(=O)CS(=O)(=O)c1nc(-c2ccccc2)cc(C(F)(F)F)n1	10µM*	u	x	31	-3	u
Cc1csc(NC(=O)CSc2ccc(-c3ccccn3)nn2)n1	x	x	x	71	15	x
O=C(Nc1cccc(Cl)c1)c1ccc2ncsc2c1	x	x	x	90*	44*	x
Cc1ccc(NC(=S)N/C(=N/S(=O)(=O)c2ccccc2)c2ccccc2)cc1	-11%	-1%	-23%	90*	49*	u
SMILES	Vaccinia Venus	MARV entry inh	Vaccinia mCherry	Shiga toxin inh	Cycloheximide cs	Lassa entry inh
Cc1[nH]n(C(N)=S)c(=O)c1N=Nc1cccc(Cl)c1	x	x	x	60*	32*	x
Cc1cccc(NC(=O)C2CCN(C(=O)[C@@H]3Cc4ccccc4CN3)CC2)c1	x	x	x	16	24	x
COc1ccccc1-c1nnc(SCC(=O)Nc2nc(-c3ccccc3)cs2)n1C	x	23µM*	x	28	12	23µM*
C(=C\c1cnc2ccccc2n1)/c1ccc2c(c1)OCO2	-8%	x	-21%	x	x	x
COC(=O)c1ccc(NC(=O)c2ccccc2)o1	-18%	u	x	81*	38*	-15%
CCN(CC)CCNc1ccnc2cc(Cl)ccc12	x	2.9µM*	x	-6	3	-18%
COc1ccccc1C1N=C(c2ccccc2C)NO1 (stereo not drawn)	1%	u	u	123*	44*	10%[46.1 µM]
CCC(C)Nc1nc(Cl)nc(NCCOc2ccccc2)n1 (stereo not drawn)	-5%	u	i	31	33*	8%
CCC1CCCCN1C(=O)Cn1c(=O)n(CC2CCC(C(=O)NC)CC2)c(=O)c2sccc21 (stereo not drawn)	-5%	x	-9%	x	x	-5%[46.1 µM]
CCCCNc1nc(Oc2ccc(OCCC)nn2)nc(N(C)C)n1	-7%	0%[46.1 µM]	-15%	x	x	-5%[46.1 µM]
O=C(N/N=C/c1cccc(Oc2ccccc2)c1)c1ccccc1Br	-13%	u	i	28	1	6.5µM*
Fc1ccc(-c2ncn(C3CCNCC3)c2-c2ccnc(Oc3ccccc3)n2)cc1	x	x	x	x	x	6.3µM*
CCOC(=O)C1CCCN(C(=O)c2nn(-c3ccc(C)cc3)c(=O)c3c2c2ccccc2n3C)C1 (stereo not drawn)	9%	12%[46.1 µM]	4%	x	x	19%[46.1 µM]
Cc1nnc(NC(=O)CSc2nnc3c(n2)[nH]c2ccc(Br)cc23)s1	0%	-17%[46.1 µM]	17%	-11	1	x
Clc1ccc(-c2csc(Nc3cccnc3)n2)cc1	14%	u	u	34	12	-1%[46.1 µM]
COc1ccc(NC(=O)NCCN2C(=O)C3C4C=CC(C4)C3C2=O)cc1 (stereo not drawn)	4%	u	-3%	60*	32*	9%
COc1ccc(OC)c(NC(=O)COCc2cc(-c3ccco3)on2)c1	-6%	x	-14%	x	x	15%[46.1 µM]
Cc1ccccc1/C=C/C(=O)N1CCOCC1	-4%	1%[46.1 µM]	i	66*	31*	15%[46.1 µM]
CCc1ccc2[nH]c(=O)c(CN(Cc3ccco3)Cc3nnnn3Cc3ccco3)cc2c1	-16%	x	-7%	x	x	x
COCC(C)Nc1ncnc2c1cnn2-c1ccc(Cl)cc1 (stereo not drawn)	-19%	u	x	101*	33*	u
CCC(C)c1ccc(NC(=S)Nc2ccc(OC)cc2C)cc1 (stereo not drawn)	-9%	u	-22%	62*	30*	3%
O=C(NCC1CCCO1)c1cc(C(=O)c2ccc(Cl)cc2Cl)c[nH]1 (stereo not drawn)	-16%	x	-11%	38	-3	x
O=C(COc1ccc(-c2nnco2)cc1)Nc1cc([N+](=O)[O-])ccc1F	-5%	-13%[46.1 µM]	i	x	x	7%[46.1 µM]
NS(=O)(=O)c1cc2c(cc1Cl)NC=NS2(=O)=O	-7%	u	-15%	-10	-4	0%
Cc1csc(NC(=O)c2ccc(C)c([N+](=O)[O-])c2)n1	-23%	u	u	45	42*	u
SMILES	Vaccinia Venus	MARV entry inh	Vaccinia mCherry	Shiga toxin inh	Cycloheximide cs	Lassa entry inh
O=C(COC(=O)COc1ccccc1)Nc1cccc([N+](=O)[O-])c1	-17%	1%[46.1 µM]	-9%	-13	2	-6%
c1ccc(-c2ccccc2OCCCCN2CCCCC2)cc1	-27%	7.1µM*	u	-7	0	u
ClC(=C\c1ccccc1)/C=N/N1CCN(c2ccccn2)CC1	-9%	-8%	u	53*	33*	-29%
COc1ccc(OC)c(Cc2nnc(CCC(=O)NC3CCCCCCC3)o2)c1	-8%	u	-20%	77*	33*	6%[46.1 µM]
Fc1ccc(COc2ccc(C(=S)N3CCCC3)cc2)cc1	-10%	u	-16%	59*	53*	u
COc1ccccc1C(=O)N[C@@H]1c2ccccc2C2(CCN(Cc3ccc4c(c3)OCO4)CC2)[C@H]1O	-18%	x	-28%	x	x	x
